Test results as given in PubChem BioAssay (Tox21).
Inconclusive results are not listed. Calls of active or inactive are those of the source. Unless noted, calls come from the whole dose curve; as a rule, active = well fitted curve in the direction sought with a large enough effect in the repeat runs; inconclusive = weak or mixed curves; inactive = no such curve, though single readings can be large; an effect the other way counts as inactive or inconclusive.

Assays:
[1] = A CellTox Green Cytotoxicity Assay to monitor cytotoxicity in HepG2 cells - 16 hour (AID 1224876); note: nearly all actives have a fitted effect of over 45% in size; note: potency is the fitted concentration of half-maximal effect
Summary of the method: (§1)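 Continuous culture of HepG2 cells with a membrane-impermeant DNA dye; rising fluorescence marks dead cells. Compound exposure lasted up to 40 h at 37 C, with reads every 8 h from 0 h.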

[2] = qHTS RealTime-Glo MT Cell Viability Assay in HepG2 cells - 32 hour (AID 1224877); note: nearly all actives have a fitted effect of over 55% in size
Summary of the method: (§2)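 Tox21 10K library screened in qHTS format on HepG2 cells carrying RealTime-Glo reagents. Compounds were added after a 5 h preincubation, and the luminescent signal from continuous culture was measured repeatedly during 40 h treatment.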

[3] = A CellTox Green Cytotoxicity Assay to monitor cytotoxicity in HepG2 cells - 24 hour (AID 1224878); note: nearly all actives have a fitted effect of over 45% in size; note: potency is the fitted concentration of half-maximal effect
Summary of the method: as §1

[4] = A CellTox Green Cytotoxicity Assay to monitor cytotoxicity in HepG2 cells - 40 hour (AID 1224879); note: nearly all actives have a fitted effect of over 40% in size; note: potency is the fitted concentration of half-maximal effect
Summary of the method: as §1

[5] = qHTS RealTime-Glo MT Cell Viability Assay in HEK293 cells - 0 hour (AID 1224880); note: top concentration of the series differs between compounds; nearly all actives have a fitted effect of over 45% in size
Summary of the method: (§3)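 qHTS format; HEK293 cells with NanoLuc/prosubstrate reagent, 37 C/5% CO2 for 5 h pre-dosing; compounds 23 nL in DMSO; luminescence at each time point reflects viable cells.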

[6] = A CellTox Green Cytotoxicity Assay to monitor cytotoxicity in HepG2 cells - 0 hour (AID 1224882); note: nearly all actives have a fitted effect of over 35% in size
Summary of the method: as §1

[7] = A CellTox Green Cytotoxicity Assay to monitor cytotoxicity in HepG2 cells - 32 hour (AID 1224883); note: nearly all actives have a fitted effect of over 50% in size; note: potency is the fitted concentration of half-maximal effect
Summary of the method: as §1

[8] = qHTS RealTime-Glo MT Cell Viability Assay in HepG2 cells - 16 hour (AID 1224885); note: nearly all actives have a fitted effect of over 50% in size
Summary of the method: as §2

[9] = qHTS RealTime-Glo MT Cell Viability Assay in HEK293 cells - 8 hour (AID 1224887); note: top concentration of the series differs between compounds; nearly all actives have a fitted effect of over 50% in size
Summary of the method: as §3

[10] = A CellTox Green Cytotoxicity Assay to monitor cytotoxicity in HEK293 cells - 16 hour (AID 1224888); note: nearly all actives have a fitted effect of over 35% in size; note: potency is the fitted concentration of half-maximal effect
Summary of the method: (§4)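 Each value comes from one timepoint of a single continuous run in which HEK293 cells with CellTox Green were exposed to compound for up to 40 h at 37 C, dye fluorescence rising with cell death.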

[11] = qHTS RealTime-Glo MT Cell Viability Assay in HepG2 cells - 0 hour (AID 1224889); note: nearly all actives have a fitted effect of over 50% in size
Summary of the method: as §2

[12] = A CellTox Green Cytotoxicity Assay to monitor cytotoxicity in HepG2 cells - 8 hour (AID 1224890); note: nearly all actives have a fitted effect of over 45% in size; note: potency is the fitted concentration of half-maximal effect
Summary of the method: as §1

[13] = qHTS assay to identify small molecule antagonists of the estrogen receptor alpha (ER-alpha) signaling pathway using the BG1 cell line in the presence of 0.1 nM 17-beta-estradiol - cell viability counter screen (AID 1259241); note: nearly all actives have a fitted effect of over 40% in size
Summary of the method: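 Following 5 days in phenol red-free medium with charcoal-stripped serum, VM7Luc4E2 cells received test compounds alongside 0.1 nM 17beta-estradiol (final) at 37C for 22 hr. Live cells were then quantified via protease-substrate fluorescence.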

[14] = qHTS assay to identify small molecule antagonists of the androgen receptor (AR) signaling pathway using the MDA cell line in the presence of 0.5 nM R1881 - cell viability counter screen (AID 1259242); note: nearly all actives have a fitted effect of over 45% in size
Summary of the method: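 Fluorescence from CellTiter-Fluor, which reports protease activity of live cells, was read 30 min after reagent addition to MDA-kb2 cells that had been incubated 16 hr with compound and 0.5 nM R1881.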

[15] = target: Estrogen receptor (Homo sapiens) (UniProt P03372); test: qHTS assay to identify small molecule antagonists of the estrogen receptor alpha (ER-alpha) signaling pathway using the BG1 cell line in the presence of 0.1 nM 17-beta-estradiol (AID 1259244); note: nearly all actives have a fitted effect of over 50% in size
Summary of the method: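 Quantitative high-throughput screen in VM7Luc4E2 cells: compound plus 0.1 nM E2 (final), 22 h, 37C, 5% CO2; ONE-Glo added, 30 min room temperature, luminescence measured.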

[16] = qHTS RealTime-Glo MT Cell Viability Assay in HEK293 cells - 24 hour (AID 1224886)
Summary of the method: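 Luminescence generated by NanoLuc from substrate produced by living HEK293 cells served as the viability signal. Each value reflects the reading at its stated time point during continuous 40 h compound exposure at 37 C.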

[17] = A CellTox Green Cytotoxicity Assay to monitor cytotoxicity in HEK293 cells - 8 hour (AID 1224884); note: nearly all actives have a fitted effect of over 35% in size
Summary of the method: as §4

[18] = qHTS assay to identify small molecule phospholipidosis (PLD) inducers (AID 1259344; active = well fitted curve in the direction sought with a large enough effect; an effect the other way counts as inactive or inconclusive)
Summary of the method: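 Phospholipidosis is scored by imaging LipidTOX-stained pits in HepG2 cells exposed to compound for 24 h at 37 C; pit counts and integrated intensities per well and per cell serve as outputs.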

[19] = A CellTox Green Cytotoxicity Assay to monitor cytotoxicity in HEK293 cells - 32 hour (AID 1224881); note: nearly all actives have a fitted effect of over 40% in size
Summary of the method: as §4

[20] = target: Androgen receptor (Homo sapiens) (UniProt P10275); test: qHTS assay to identify small molecule antagonists of the androgen receptor (AR) signaling pathway using the MDA cell line in the presence of 0.5 nM R1881 (AID 1259243); note: nearly all actives have a fitted effect of over 50% in size
Summary of the method: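 Inhibition of R1881 (0.5 nM final) induced reporter signal was measured in human MDA-kb2 cells; note the MMTV promoter also responds to GR. Exposure lasted 16 hr at 37C.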

Measured: Potency

Chain of Estrogen receptor (Homo sapiens) (P03372 whole entry, looked up): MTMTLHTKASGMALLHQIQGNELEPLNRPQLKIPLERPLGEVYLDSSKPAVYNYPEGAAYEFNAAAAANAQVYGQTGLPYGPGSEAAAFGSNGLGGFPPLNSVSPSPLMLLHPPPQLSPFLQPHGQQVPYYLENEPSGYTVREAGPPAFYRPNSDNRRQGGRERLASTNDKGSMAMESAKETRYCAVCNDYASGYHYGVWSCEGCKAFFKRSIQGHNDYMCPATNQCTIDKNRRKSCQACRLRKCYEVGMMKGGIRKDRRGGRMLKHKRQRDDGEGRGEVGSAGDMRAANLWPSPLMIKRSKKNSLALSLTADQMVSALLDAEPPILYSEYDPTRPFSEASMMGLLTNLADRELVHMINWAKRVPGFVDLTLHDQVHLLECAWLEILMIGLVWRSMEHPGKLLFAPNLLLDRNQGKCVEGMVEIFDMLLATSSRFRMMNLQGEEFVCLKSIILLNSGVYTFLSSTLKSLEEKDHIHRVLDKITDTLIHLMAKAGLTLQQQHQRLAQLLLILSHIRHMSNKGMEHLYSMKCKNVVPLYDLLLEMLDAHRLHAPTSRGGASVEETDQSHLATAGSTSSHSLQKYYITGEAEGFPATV
Chain of Androgen receptor (Homo sapiens) (P10275 whole entry, looked up): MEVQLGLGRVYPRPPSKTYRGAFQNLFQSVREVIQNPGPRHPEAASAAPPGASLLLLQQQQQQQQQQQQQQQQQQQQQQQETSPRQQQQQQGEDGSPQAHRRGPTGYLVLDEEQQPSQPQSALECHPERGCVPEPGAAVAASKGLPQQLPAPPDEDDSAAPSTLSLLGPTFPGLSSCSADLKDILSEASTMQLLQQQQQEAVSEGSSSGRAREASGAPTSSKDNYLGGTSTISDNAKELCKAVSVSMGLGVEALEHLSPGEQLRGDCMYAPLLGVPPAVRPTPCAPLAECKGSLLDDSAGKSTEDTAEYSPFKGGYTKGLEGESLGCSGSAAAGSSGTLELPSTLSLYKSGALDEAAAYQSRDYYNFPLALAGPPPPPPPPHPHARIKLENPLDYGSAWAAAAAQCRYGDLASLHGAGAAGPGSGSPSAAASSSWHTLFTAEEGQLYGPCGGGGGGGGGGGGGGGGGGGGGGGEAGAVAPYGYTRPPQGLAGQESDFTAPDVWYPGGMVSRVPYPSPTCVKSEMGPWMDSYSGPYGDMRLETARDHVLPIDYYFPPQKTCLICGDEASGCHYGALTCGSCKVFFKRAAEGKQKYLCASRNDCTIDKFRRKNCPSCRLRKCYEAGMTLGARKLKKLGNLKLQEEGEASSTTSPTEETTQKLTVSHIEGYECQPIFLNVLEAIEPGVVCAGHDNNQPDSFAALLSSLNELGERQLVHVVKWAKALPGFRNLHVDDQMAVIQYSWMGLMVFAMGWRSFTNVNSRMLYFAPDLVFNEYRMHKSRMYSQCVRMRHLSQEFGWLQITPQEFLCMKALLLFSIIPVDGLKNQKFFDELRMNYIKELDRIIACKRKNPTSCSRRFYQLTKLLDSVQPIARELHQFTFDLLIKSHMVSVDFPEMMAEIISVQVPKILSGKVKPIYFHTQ

CCCC(=O)OC/C=C(\C)CCC=C(C)C
inactive: [1] | [2] | [3] | [4] | [5] | [6] | [7] | [8] | [9] | [11] | [12] | [13] | [14] | [15]
active: [10] 54900 nM

CC12CCC(C1)C(C)(C)C2O (stereo unspecified)
active: [1] 1950 nM | [3] 2190 nM | [4] 2190 nM | [7] 2190 nM | [12] 1950 nM
inactive: [2] | [5] | [6] | [8] | [9] | [11] | [13] | [14] | [15]

O=C[O][Al]([O]C=O)[O]C=O
inactive: [1] | [2] | [3] | [4] | [6] | [7] | [8] | [16] | [10] | [11] | [12] | [13] | [14] | [15]

CCC(C(=O)OCCN1CCOC(c2ccccc2)C1C)c1ccccc1 (stereo unspecified)
inactive: [1] | [2] | [3] | [4] | [5] | [6] | [7] | [8] | [10] | [11] | [12] | [13] | [14] | [15]

O=C(CN1CCNCC1)NC1CCCCC1
inactive: [1] | [2] | [3] | [4] | [5] | [6] | [7] | [17] | [8] | [16] | [10] | [11] | [12] | [13] | [14] | [15] | [18]

CCNC(=O)NCc1cccc(Cl)c1
inactive: [1] | [2] | [3] | [5] | [19] | [6] | [7] | [17] | [8] | [16] | [10] | [11] | [12] | [13] | [14] | [15] | [18]

CC(=O)OC1CCCCC1C(C)(C)C (stereo unspecified)
inactive: [1] | [2] | [3] | [4] | [5] | [8] | [16] | [10] | [11] | [12] | [13] | [14] | [20] | [15]

CC(=O)Nc1ccc(OC(=O)c2ccccc2OC(C)=O)cc1
inactive: [1] | [2] | [3] | [4] | [5] | [6] | [7] | [17] | [8] | [16] | [11] | [12] | [13] | [14] | [15] | [18]
